This note sets out measurements from PubChem BioAssay (EPA / NIEHS).

Results filed as inconclusive are left out. Active and inactive are the calls of the source. How the source made its calls: active means hit-call score of the fitted dose curve at least 0.9, where 1 is the maximum; inconclusive means response in the unintended direction; inactive means score below 0.9.

The test can be described thus: CLD_ACTIN_6hr: CellzDirect (CLD) Gene Expression Assay for Baseline Control (Actin) at 6 hours (AID 2283676). As for the experimental part: CLD_6hr is a cell-based, multiplexed-readout assay that uses hepatocyte, a human liver primary cell, with measurements taken at 6 hours after chemical dosing in a 96-well plate.CLD_ACTIN_6hr is one of 16 assay component(s) measured or calculated from the CLD_6hr assay. It is designed to make measurements of mRNA induction, a form of inducible reporter, as detected with chemiluminescence signals by Quantitative Nuclease Protection Assay (qNPA) technology.Data from the assay component CLD_ACTIN_6hr was analyzed at the endpoint, CLD_ACTIN_6hr, in the positive analysis fitting direction relative to DMSO as the negative control and baseline of activity. Using a type of inducible reporter, gain-of-signal activity can be used to understand changes in the reporter gene as they relate to the gene ACTA1. Furthermore, this assay endpoint can be referred to as a secondary readout, because this assay has produced multiple assay endpoints where this one serves a background control function. To generalize the intended target to other relatable targets, this assay endpoint is annotated to the background measurement intended target family, where subfamily is baseline control.
Human hepatocyte cultures were treated daily for two consecutive days with fresh dosing solutions containing appropriate concentrations of the 320 ToxCast chemicals (chemical identities were blinded to CellzDirect and other ToxCast collaborators), vehicle control (0.2% DMSO), and positive control inducers as summarized in Table 1. Due to the large number of treatment groups and chemicals examined, the ToxCast chemicals were divided into two groups (spanning two independent cultures of hepatocytes from separate donor preparations (Hu778: ToxCast plates 1 and 2; Hu776: ToxCast plates 3 and 4). Each preparation of human hepatocyte cultures was treated with respective vehicle control, medium only control, set of six positive controls/reference chemicals for the five hepatic receptor pathways, and a subset of eight of the ToxCast chemicals (indoxacarb, pyrithiobac-sodium, norflurazon, cyhalofop-butyl, methomyl, thiram, acetochlor, and propiconazole). These replicate data, coupled with internal replicates designed within the blinded ToxCast chemical library, provided additional data to evaluate interindividual differences between hepatocyte preparations and their potential impact on chemical profiles.Cell morphology and integrity were evaluated using phase-contrast microscopy as an indicator of hepatocyte cell health (Tyson & Green, 1987). Cultures for each treatment group (i.e., media, vehicle [0.2% DMSO], positive control inducers [multiple concentrations], and the ToxCast chemicals [multiple concentrations]) were observed and cell morphology was assessed relative to vehicle control cultures at each harvest time point (0, 6, 24, or 48 h). […] Images were evaluated at the conclusion of the study to assess changes in cell integrity and account for the effects of chemical exposure on uncharacteristic changes in concentration-dependent gene expression profiles. The results from these determinations of apparent cytotoxicity were annotated (yes/no) alongside the corresponding qNPA data for reference.At the conclusion of each treatment period, hepatocyte cultures (96-well) were washed with 1 volume of HBSS, lysed by addition of 25 ul ArrayPlate lysis buffer (HTG, Tucson, AZ), and 70 ul/well of Denaturation Oil, denatured by incubation at 95C for 10 min, and frozen at approximately -70C until analysis by nuclease protection assay (qNPA) (Roberts et al., 2007). For qNPA analysis, cell lysates were thawed at 50C for approximately 30 min, qNPA probes were added, and samples were incubated at 95C for 10 min to begin the detection process by denaturing the target RNA, dissociating the duplexes and secondary structure hybridization. At the conclusion of the hybridization period, S1 nuclease reagent was added to each sample to digest all nonprotected nucleotides at 50C for 60-90 min. […]
Take `CCCCSP(=O)(SCCCC)SCCCC`: the molecule was called inactive. Regarding `Cc1nn(-c2cc(NS(C)(=O)=O)c(Cl)cc2Cl)c(=O)n1C(F)F`, the outcome was inactive.

Take `CC[C@H](C)[C@H]1O[C@]2(C=C[C@@H]1C)C[C@@H]1C[C@@H](C/C=C(\C)[C@@H](O[C@H]3C[C@H](OC)[C@@H](O[C@H]4C[C@H](OC)[C@@H](NC)[C@H](C)O4)[C@H](C)O3)[C@@H](C)/C=C/C=C3\CO[C@@H]4[C@H](O)C(C)=C[C@@H](C(=O)O1)[C@]34O)O2`: the outcome was inactive. `C[N+]1(C)CCCCC1`: the molecule was called inactive. On to `CC(=NC#N)N(C)Cc1ccc(Cl)nc1`, for which the call was inactive. Then `COc1cc(OC)nc(Sc2cccc(Cl)c2C(=O)O)n1`, with “inactive”; and `CN(C)NC(=O)CCC(=O)O`, with “inactive”. Then `CCOP(=O)(OCC)Oc1cc(C)nc(C(C)C)n1`, with “inactive”; and `CCOP(=O)(SC(C)CC)N1CCSC1=O` (stereo not given), with “inactive”; and `CNc1cnn(-c2cccc(C(F)(F)F)c2)c(=O)c1Cl`, with “inactive”. Then `O=C(O)c1cc(Oc2ccc(C(F)(F)F)cc2Cl)ccc1[N+](=O)[O-]`, with “inactive”; and `C#CC(C)(C)NC(=O)c1cc(Cl)cc(Cl)c1`, with “inactive”. For the molecule `S=C1NCCN1`, the outcome was inactive. Then `CN1COCN(Cc2cnc(Cl)s2)C1=N[N+](=O)[O-]`, with “inactive”. Then `CNC(=O)ON=C(C)SC`, with “inactive”; and `CN(C)C(=O)Nc1cccc(C(F)(F)F)c1`, with “inactive”. The entry for `COP(=O)(NC(C)=O)SC` (stereo not given) is “inactive”; for `C=C(C)[C@H]1Cc2c(ccc3c2O[C@@H]2COc4cc(OC)c(OC)cc4[C@@H]2C3=O)O1` it is “inactive”. In the case of `CCOP(=S)(OCC)OC(Cl)C(Cl)(Cl)Cl` (stereo not given), the outcome was inactive.

`CNC(=O)ON=C(SC)C(=O)N(C)C`: the call was inactive. The entry for `CC(C)[C@H](C(=O)O[C@H](C#N)c1cccc(Oc2ccccc2)c1)c1ccc(Cl)cc1` is “inactive”. As to `CCCCOC(=O)[C@@H](C)Oc1ccc(Oc2ccc(C#N)cc2F)cc1`, the call was inactive. Then `CCc1cnc(C2=NC(C)(C(C)C)C(=O)N2)c(C(=O)O)c1` (stereo not given), with “inactive”; and `CCCOc1nn(C(=O)NS(=O)(=O)c2ccccc2C(=O)OC)c(=O)n1C`, with “inactive”; and `CN(C)[C@@H]1C(=O)C(C(N)=O)=C(O)[C@@]2(O)C(=O)C3=C(O)c4c(O)cccc4[C@@](C)(O)[C@H]3[C@H](O)[C@@H]12`, with “inactive”. The entry for `N#CSCSC#N` is “inactive”; for `CCOP(=S)(Oc1cnc(C(C)(C)C)nc1)OC(C)C` (stereo not given) it is “inactive”; for `CC(C)N(C(=O)SCC(Cl)=C(Cl)Cl)C(C)C` it is “inactive”. Then `Nc1nc(N)nc(NC2CC2)n1`, with “inactive”; and `CCC(=NOC/C=C/Cl)C1=C(O)CC(C2CCOCC2)CC1=O` (stereo not given), with “inactive”.

As to `CCOP(=S)(OCC)SCCSCC`, the call was inactive. The entry for `COc1ccc(C(=CC(=O)N2CCOCC2)c2ccc(Cl)cc2)cc1OC` is “inactive”; for `C[Si](Cn1cncn1)(c1ccc(F)cc1)c1ccc(F)cc1` it is “inactive”.

Take `Cc1cc(C2CC2)nc(Nc2ccccc2)n1`: the call was inactive. The entry for `CCCCN(CC)c1c([N+](=O)[O-])cc(C(F)(F)F)cc1[N+](=O)[O-]` is “inactive”; for `C#CCC1=C(C)C(OC(=O)C2C(C=C(C)C)C2(C)C)CC1=O` (stereo not given) it is “inactive”; for `CSc1nnc(C(C)(C)C)c(=O)n1N` it is “inactive”. The entry for `CCCOCC(=Nc1ccc(Cl)cc1C(F)(F)F)n1ccnc1` is “inactive”; for `CC(C)=CC1C(C(=O)OCN2C(=O)C3=C(CCCC3)C2=O)C1(C)C` (stereo not given) it is “inactive”. Then `CCOC(=O)CC(SP(=O)(OC)OC)C(=O)OCC` (stereo not given), with “inactive”.
